# Measurements reported in ChEMBL document CHEMBL4513216, “Probing the Open Global Health Chemical Diversity Library for Multistage-Active Starting Points for Next-Generation Antimalarials” (ACS Infect Dis, 2020).
# The campaign covered roughly 69,000 compounds. About 8,600 (12%) showed an effect of 50% or more. Only a selection was taken, and strong results are over-represented in it overall.
# Test system: Plasmodium berghei
# Assay: Screen against P. berghei liver stage (PbLuc), transformed with Luciferase, at 10uM
# Format: functional, HepG2
# Conditions: tested at 10 uM
row,Compound,INHIBITION
1,N#Cc1ncn(CCC(=O)Nc2cc(Cl)ccc2Cl)n1,-22.1%
2,Cc1nn(CCC#N)c(C)c1CCC(=O)N(C)Cc1ccsc1,19.8%
3,Cc1cc(C)c(S(=O)(=O)Nc2ccccc2CC(F)(F)F)cc1C(=O)O,15.9%
4,Cc1ccc(S(=O)(=O)c2ncccc2CN2CCCC2)cc1,42.4%
5,CN(C)c1cccc(C2CCCN2S(=O)(=O)c2cn(C)cn2)n1 (stereo unspecified),-52.6%
6,Nc1cc(C(=O)N2CCC(Oc3cccc(C(F)(F)F)c3)CC2)ccn1,38.3%
7,CN(C)C(=O)c1cccc(CN2CCN(CCO)CC2)c1,-170%
8,NCCC(=O)N1CCC2(CC1)CN(C(=O)c1ccc(Cl)cc1)CCO2,16.8%
9,CC(=O)c1c(F)cccc1N1CCC(NS(=O)(=O)c2ccccc2)CC1,78%
10,COc1ccc2oc(-c3cn(C)nc3C)c(O)c(=O)c2c1,8.49%
11,CC(C)c1nc2c(n1C)CCN(CC(=O)Nc1ccncc1)C2,11.6%
12,Cc1ccc(CN2CCC3(CC(C(=O)NCC4CC4)=NO3)C2)s1 (stereo unspecified),-117%
13,COCCN1CC(c2cc(O)nc(NC(C)C)n2)CC1=O (stereo unspecified),-17.7%
14,CN(C(=O)c1ccnn1C)[C@@H]1CCC[C@@H](Oc2ccccc2)[C@@H]1O,34%
15,Cc1csc(C2CCCN(C(=O)c3c[nH]c(C)n3)C2)n1 (stereo unspecified),24%
16,CCS(=O)(=O)c1ccc(N2CCC(NC(=O)c3cnn(C)c3)CC2)cc1,43.4%
17,CCc1nc(CN2CCCC(Cn3nc(C)nc3C)C2)no1 (stereo unspecified),33.3%
18,CC(C)NC(=O)N1CCC2(CC1)COc1ccccc1S(=O)(=O)N(C)C2,4.57%
19,Cc1cc(CN2C[C@@H]3CN(C(=O)c4cccn4C)CCO[C@@H]3C2)no1,89.3%
20,Cc1ccc(N2CC[C@@H]3[C@@H]2CCN3C(=O)c2cscn2)nn1,18.5%
21,Cc1nn(C)c(C)c1S(=O)(=O)NCC1(C(N)=O)CCOCC1,74.5%
22,CC(C)[C@]1(O)CN(C(=O)COCC(N)=O)C[C@H]1C,10.6%
23,CCOc1ccc(NC(=O)N2CCNC(=O)C2)c(C(F)(F)F)c1,40.2%
24,c1cnc(N2CCOCC3(CCCN(CC4CC4)C3)C2)cn1 (stereo unspecified),26.8%
25,CS(=O)(=O)N1CCOCC2(CCN(C(=O)c3cnccn3)CC2)C1,-6.23%
26,CC(C)(C)CC(NC(=O)N1CCC(C(N)=O)CC1)C(F)(F)F (stereo unspecified),-50.7%

row,Compound,INHIBITION
1,Cc1ccc(C(=O)NCC(O)c2cccc(F)c2)c(=O)[nH]1 (stereo unspecified),52.5%
2,CCN1CCOCC2(CCCN(C(=O)c3cccc(O)c3)C2)C1 (stereo unspecified),26%
3,Cc1nc(CN2CCN(C)C(=O)C23CCN(C(C)C)CC3)cs1,32.5%
4,CCS(=O)(=O)N1Cc2ccnn2CC(c2nc(C)no2)C1 (stereo unspecified),-5.63%
5,CC(C)NC(=O)N1CCC2(C1)CN(c1ccsc1)C(=O)CN2C (stereo unspecified),27.9%
6,Cc1cccc(N2CCC(NCc3cnc(C4CCC4)s3)CC2)n1,36.5%
7,COCCN1CCC(C(=O)N(C)Cc2c[nH]c3ccc(C)cc23)C1 (stereo unspecified),39.9%
8,CC(C)c1ccc(C(C)N2CCCN(C(N)=O)CC2)cc1 (stereo unspecified),-18.7%
9,c1ccc(OCC2C[C@@H]3[C@@H](C2)OCCN3Cc2ccoc2)nc1 (stereo partly specified),54.4%
10,COc1cccc(CN2CCC(c3cc(O)nc(C)n3)C2)c1 (stereo unspecified),47.8%
11,CCS(=O)(=O)NCC1OCCc2cn(CC3CCOCC3)nc21 (stereo unspecified),66.8%
12,COc1ccc(Cc2cccc(C3CCN(C)CC3)n2)cc1,43.8%
13,Cc1ccc(C(=O)N(C)CCNS(C)(=O)=O)cc1Br,23.9%
14,CCOc1ccc(N2CCCN=C2NC(=O)c2ccc(OC)cc2)cc1,-8.07%
15,Cc1ccc(C(C)NC(=O)N2CCNC(=O)CC2)cc1F (stereo unspecified),42.3%
16,Cc1nc(-c2ccc(Cl)cc2)n(CC(=O)NC(C)C)c(=O)c1CCO,61.4%
17,OC1CN(Cc2cccc(N3CCOCC3)c2)Cc2ccccc21 (stereo unspecified),28.7%
18,O=S1(=O)C[C@@H]2[C@H](C1)N(Cc1ncc[nH]1)CCN2CCCc1ccccc1,34.275%
19,O=C(CSc1ccncc1)N1CCC2(CC1)c1ccccc1CC2O (stereo unspecified),-16.8%
20,CN(C)C(C(=O)N1Cc2ccccc2C1)c1ccccc1F (stereo unspecified),50.8%
21,CCCc1cc(=O)n(CC(=O)NCCOC)c(-n2nc(C)cc2C)n1,28.7%
22,COc1cc(CNC(C)Cn2cccn2)cc(OC)c1OC (stereo unspecified),36.4%
23,Cc1cnccc1NCCNC(=O)[C@H]1CNC[C@H](C(=O)N2CCCC2)C1,15.9%
24,O=C(O)CCC(=O)N1CCN(CC2CC2)c2ncccc2C1,82%
25,CN(C)S(=O)(=O)N1CCOC(c2cccc(-c3cncnc3)n2)C1 (stereo unspecified),13%
